The full ranking holds about 33,000 sequences; the median of “E-score (-0.5 to 0.5)” is about -0.035, and the highest 2% start at about 0.35. The sample as a whole holds a higher share of the highest values than the screen did.
These sequences were tested against T1, Pdr3 (UniProt P33200) (assay: PBM E-score (8-mer binding enrichment) (E-score (-0.5 to 0.5)); higher = stronger / more preferred TF binding). Details: protein concentration: 200 nM; construct: GST-full length.
T1 sequence: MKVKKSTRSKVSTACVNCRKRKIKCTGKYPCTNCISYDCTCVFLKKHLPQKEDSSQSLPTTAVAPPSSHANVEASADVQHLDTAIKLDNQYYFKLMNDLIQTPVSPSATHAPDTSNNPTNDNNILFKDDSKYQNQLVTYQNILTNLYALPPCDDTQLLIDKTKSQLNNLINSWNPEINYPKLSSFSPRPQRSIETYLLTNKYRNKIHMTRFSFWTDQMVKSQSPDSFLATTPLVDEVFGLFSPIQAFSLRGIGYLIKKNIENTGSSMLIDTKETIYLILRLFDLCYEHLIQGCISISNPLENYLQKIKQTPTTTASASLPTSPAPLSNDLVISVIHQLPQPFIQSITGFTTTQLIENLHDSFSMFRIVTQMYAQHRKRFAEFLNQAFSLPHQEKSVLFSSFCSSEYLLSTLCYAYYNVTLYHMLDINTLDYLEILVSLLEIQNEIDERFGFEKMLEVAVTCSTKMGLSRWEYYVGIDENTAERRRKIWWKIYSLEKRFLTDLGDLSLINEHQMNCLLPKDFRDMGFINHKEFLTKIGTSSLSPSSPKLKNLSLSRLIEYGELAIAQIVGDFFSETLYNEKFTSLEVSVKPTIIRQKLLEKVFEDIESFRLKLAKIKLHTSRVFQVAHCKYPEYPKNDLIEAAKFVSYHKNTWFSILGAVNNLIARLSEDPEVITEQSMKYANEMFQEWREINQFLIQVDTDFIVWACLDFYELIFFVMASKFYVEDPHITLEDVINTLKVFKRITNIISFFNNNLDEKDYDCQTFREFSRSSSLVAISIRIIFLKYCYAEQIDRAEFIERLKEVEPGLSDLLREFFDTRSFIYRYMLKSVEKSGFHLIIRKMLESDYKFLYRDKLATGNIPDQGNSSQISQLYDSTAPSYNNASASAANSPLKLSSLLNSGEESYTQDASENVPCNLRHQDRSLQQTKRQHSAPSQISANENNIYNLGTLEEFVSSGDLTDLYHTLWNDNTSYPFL
Protocol: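 Universal 'all 10-mer' protein binding microarrays (Agilent AMADID 015681) probed with GST-tagged S. cerevisiae TFs (full-length or DBD) made by in vitro transcription/translation (PURExpress), about 100-200 nM. Bound TF was detected with fluorescent anti-GST. Each ungapped 8-mer (which stands for itself and its reverse complement) is scored by the PBM enrichment score (E-score), a modified Wilcoxon-Mann-Whitney statistic from -0.5 to +0.5, computed with the Universal PBM Analysis Suite. Scale: above 0.35 generally sequence-specific binding.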

Sequence | PBM E-score
AATTTGCT | -0.114
CCGGACTC | 0.363
GGCTGTTA | 0.0369
AGCAGCAC | -0.129
CAGTTGGA | -0.0903
GTAGTGAC | 0.0971
CCCTGCTA | -0.0619
CGGCGGAA | 0.456
AGGGAAGA | -0.238
AACTGGCA | -0.0302
GTCAAAGA | -0.212
GAATCGGA | 0.36
GTAACGCA | 0.0163
ATTCGGAC | 0.275
GTACCGGA | 0.318
AGGAACTA | 0.0717
CCCGGCCG | 0.357
AATCTTTC | 0.13
ACCGGGAC | 0.318
AAGATAGA | -0.184
CGTGCCTC | -0.0179
GAGTACTC | 0.0872
AGCCAGCT | -0.164
TCCCGAAA | 0.206
ATACTCCA | -0.0793

Sequence | PBM E-score
CGTACGGA | 0.281
CAGACCCG | 0.279
TATCCGCA | 0.335
AGCACAAA | 0.12
TACGGGCA | 0.00013
AGGGACAG | -0.3
ACGCCGAC | 0.163
CACAGTAC | -0.0825
AATTCCGC | 0.397
CCATGGAA | 0.156
GCCTCGGA | 0.308
CCCGCGAC | 0.175
CAGCCGAA | 0.0741
ATGATGGC | 0.0224
GAAACGGA | 0.395
ATCCCGCA | 0.21
GGGTCCGA | 0.234
CATAACGC | -0.102
ACCGGCAC | 0.192
CCATCCCG | 0.31
AACGGATA | 0.417
ACGGCACA | -0.0224
CATTTCCA | -0.0296
GGCGGAAC | 0.467
CCGGCAGG | 0.231

Sequence | PBM E-score
CGGAATGC | 0.434
ACCCGGGG | 0.357
CCGGAAGG | 0.421
AATTCCGT | 0.449
CGGATCCG | 0.489
ACTTCCGG | 0.42
CGCGAAAC | -0.00744
ACGCGGTA | 0.0327
GATCCATC | 0.232
CGGCTCGA | 0.174
CGGGATTA | 0.404
CACGGACC | 0.378
TGGAGTAA | -0.0368
CAGCGGAA | 0.429
TGACGCAA | -0.165
AGAGGCCG | -0.105
ACATGCGT | -0.265
AATCTTGT | 0.126
GCGCGGCA | 0.237
AGGCCGGC | 0.291
TACGGAGA | 0.178
CTCCGTAC | 0.162
GAGGCTGA | -0.305
GACAAACC | -0.0403
GGCGGACC | 0.357

Sequence | PBM E-score
GTGGCGAA | 0.106
AGTGGCGC | 0.153
GATCCCGA | 0.317
ACCGGAGT | 0.234
CCCCGAAG | 0.144
GGCCAGAC | 0.075
AGGCCATA | -0.0791
CCCACGGG | 0.311
CCCCCGGA | 0.311
ATCTCCGA | 0.324
CCCTCCGG | 0.265
ATTTGACC | -0.0303
CTAGGAAC | -0.0409
CCCAGGGG | -0.115
AACAGGGT | -0.0562
GAACGGAA | 0.469
AGTCCGCC | 0.324
ATACAGAG | -0.223
ATAATCAT | 0.0794
ATCCCGAG | 0.395
TATGGCGA | -0.0751
AGGGGCAC | -0.293
AGCGGGTA | 0.0103
AGATTACA | -0.107
CCCATTGC | -0.0113

Sequence | PBM E-score
CAGGAAAA | 0.0238
TTAGCGAA | 0.0125
AAAACGGA | 0.314
ATTGGGCA | -0.131
AGCCCTCA | -0.248
CCACGTGA | -0.0844
ACGATTTC | 0.051
CCGGGTTC | 0.411
TGGATCAA | -0.168
ACGTCAAG | -0.311
CCCGCGTC | 0.236
AGGAAGTC | -0.162
CGGGAACC | 0.312
CCTAGTCG | -0.23
TATTTACA | -0.097
CGTGTTCA | -0.0434
ACCTCCGG | 0.402
CGCGGATA | 0.412
ATATCCGG | 0.384
TATCCTGA | -0.107
CCCGCGCA | 0.288
AGGGAAAT | -0.115
GCGACGGA | 0.374
ATAAGCAA | -0.128
CTCGGAGC | 0.276

Sequence | PBM E-score
TGGGAAAA | -0.104
TAGCATGA | -0.224
TACCGGGA | 0.347
TATCGGAA | 0.419
CAGTTCCG | 0.473
GACACGGC | 0.171
CGGACTCA | 0.31
GACGCGCA | 0.0698
CGAAAAAG | 0.159
GGCCGGTA | 0.274
AAAGTCTC | -0.186
AGGGATCC | 0.196
CCCTTCCG | 0.392
CTTTCCGA | 0.413
CGTGCTTA | 0.0586
GACCCGAC | 0.21
CCCGGACA | 0.362
AAATTGCG | 0.0648
CTGCGGTA | -0.0102
ACATCCGG | 0.378
CGCGGACA | 0.361
CAATAAGA | -0.172
CGGCGGAG | 0.372
ACCGGCAA | 0.185
ACTACCCT | -0.179

Sequence | PBM E-score
AAGCCGTC | 0.178
CTGTCGCC | 0.0223
CGCATGAG | -0.164
GACAGAAC | 0.0194
CCTCCGTA | 0.222
GAGCCGGA | 0.362
TCCGCCGA | 0.376
GCCCGGAC | 0.282
ACGGCCGG | 0.344
CCTATCCC | 0.188
ACGTCAGG | -0.326
CTACAAAG | -0.116
AGCCCGCG | 0.381
AACGGATC | 0.367
AATCTCCG | 0.322
CAGCGGAC | 0.176
ATCCCAGA | -0.204
AGGAAATC | 0.0849
CCCACCCC | 0.198
CATTGCAC | -0.0987
ATCACCCC | 0.0523
AATTCCGA | 0.423
